Source: PubChem BioAssay (NCATS)
Unmarked numbers belong to inactive results. Results filed as inconclusive are left out. A call without a number means that no potency is given here. The source made the active and inactive calls. Calls follow the shape of the dose curve; as a rule, active = well fitted curve in the direction sought with a large enough effect; inconclusive = small, poorly fitted or top-dose-only effect, or another doubt; inactive = no such curve, though single readings can be large; an effect the other way counts as inactive or inconclusive.

Test system: Nanoluciferase (engineered Oplophorus gracilirostris luciferase)
Assay: Primary Nanoluciferase (NLuc) qHTS assay for identification of artifact compounds. (AID 1845222);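 also: NLuc secreted into diluted conditioned medium of S16 cells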
Conditions: NLuc-conditioned medium, Nano-Glo luminescence, 5 min; series mostly up to 54.1 µM
In short: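 Using secreted nanoluciferase in S16 culture medium (0.22 um filtered, 1:55 dilution), compounds were preincubated 15 min at RT. Signal was generated with Nano-Glo reagent (1:100) over 5 min.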

**Q.** Which Potency does the source give for CCCCCn1cc(C(=O)Oc2cccc3cccnc23)c2ccccc21 here?
**A.** The Potency was “inactive”.

**Q.** For COc1cc(O)c2c(c1)CCC[C@@H](O)[C@H](O)C(=O)/C=C\C[C@H](C)OC2=O, which Potency is on record?
**A.** Its Potency is “inactive”.

**Q.** Which Potency does the source give for C[C@]12CC[C@H](O)C[C@@]1(O)CC[C@@H]1[C@@H]2CC[C@]2(C)[C@@H](c3ccc(=O)oc3)CC[C@]12O here?
**A.** The Potency was “inactive”.

**Q.** For COC(=O)C12C(=O)C(C)(O)C(=O)C1(C)C(C)=CC1C34CCC(OC3=O)C(C)(C)C4CCC12C (stereo unspecified), which Potency is on record?
**A.** The Potency was “inactive”.

**Q.** With CC1=CC2OC3CC(O)[C@](C)([C@@]2(C)C(O)C1=O)[C@]31CO1 (stereo partly specified) as the compound, how does the Potency read?
**A.** The Potency was “inactive”.

Test system: not listed separately
Assay: Primary redox qHTS assay for identification of artifact compounds. (AID 1845223); also: potency is read from the fitted curve at half-maximal effect
Conditions: Amplex Red/HRP redox cycling with DTT, fluorescence; series mostly up to 53.8 µM
In short: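 Redox-cycling detection via DTT (250 uM final) oxidation coupled to Amplex Red (25 uM)/HRP (250 mU/mL) in HBSS. 15 min preincubation plus 30 min after DTT, room temperature. Ex/Em 525/598 nm; 4-parameter Hill fit against DMSO and 10 uM DA3003.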

**Q.** Which Potency does the source give for CC1=CC(=O)[C@@H](O)[C@@]2(C)C1C[C@H]1OC(=O)[C@H](O)[C@@]3(O)[C@@H](C)[C@@H](O)[C@H](O)C2[C@@]13C (stereo partly specified) here?
**A.** Its Potency is “inactive”.

**Q.** Which Potency does the source give for CN(Cc1cccc(-c2ccncc2)c1)C(=O)Oc1ccc(-c2ccc(C(N)=O)cc2)cc1 here?
**A.** The Potency was “inactive”.

**Q.** Which Potency does the source give for CN(C(=O)C(c1ccccc1)c1ccccc1)[C@H](CN1CC[C@H](O)C1)c1ccccc1 here?
**A.** Its Potency is “inactive”.

**Q.** With Fc1cc(F)c2c(c1)C1C=CCC1C(c1cccnc1)N2 (stereo unspecified) as the compound, how does the Potency read?
**A.** The Potency was “inactive”.

**Q.** With CN=C(NS(=O)(=O)c1ccc(Cl)cc1)N1C[C@H](c2ccccc2)C(c2ccc(Cl)cc2)=N1 as the compound, how does the Potency read?
**A.** The Potency was “inactive”.

**Q.** With COC1CC(O[C@H]2CC[C@@]3(C)C(CCC4C3CC[C@]3(C)C(C5=CC(=O)OC5)CCC43O)C2)OC(C)C1OC1OC(COC2OC(CO)C(O)C(O)C2O)C(O)C(O)C1O (stereo partly specified) as the compound, how does the redox activity (% of DA3003) read?
**A.** Its redox activity (% of DA3003) is 16.1% [at 11.5 µM].

**Q.** For Cc1c(N[C@@H](c2nnc(-c3ccc(C#N)cc3)o2)[C@H](C)O)ccc(C#N)c1Cl, which Potency is on record?
**A.** Its Potency is “inactive”.

**Q.** For C=C1C(=O)CC2OC2(C)CC2OC(=O)C(=C)C2C(O)C1OC(=O)/C(C)=C\C (stereo unspecified), which Potency is on record?
**A.** The Potency was “inactive”.

**Q.** Which Potency does the source give for CN1C(=O)[C@@H](Cc2c[nH]c3ccccc23)N=C(c2ccccc2F)c2ccccc21 here?
**A.** The Potency was “inactive”.

**Q.** Which Potency does the source give for C=C(C)[C@@]12O[C@@H]1[C@@]1(C)C(=CC2=O)CC[C@@H](OC(C)=O)[C@@H]1C here?
**A.** Its Potency is “inactive”.

**Q.** With c1ccc([C@@H]2C[C@H]2NC2CCNCC2)cc1 as the compound, how does the Potency read?
**A.** Its Potency is “inactive”.

**Q.** For CC[C@H](O)[C@@H](C)[C@H]1O[C@@H]1C[C@H](C)/C=C/C=C(\C)[C@H]1OC(=O)C[C@H](O)CC[C@@](C)(O)[C@@H](OC(C)=O)/C=C/[C@@H]1C, which Potency is on record?
**A.** Its Potency is “inactive”.

**Q.** With C=C1C2(C)CC3C(C)(O)C4=CC(=O)OC(C)(C)C4=CCC3(C)C13C(=O)OC(C)C3(O)C2=O (stereo unspecified) as the compound, how does the Potency read?
**A.** The Potency was 733 nM (active).

**Q.** With CC(=O)O[C@H]1C[C@]2(O)[C@@H]3CC[C@@H]4C[C@@H](O)CC[C@]4(C)[C@H]3CC[C@]2(C)[C@H]1c1ccc(=O)oc1 as the compound, how does the Potency read?
**A.** The Potency was “inactive”.

**Q.** For CN1CCC2=C(C1)c1ccccc1Cc1ccccc12, which Potency is on record?
**A.** The Potency was “inactive”.

**Q.** For C=C(C)C(=O)O[C@H]1[C@@H]2[C@H](C)C(=O)O[C@@H]2C[C@@H](C)[C@@H]2C=CC(=O)[C@]21C, which Potency is on record?
**A.** Its Potency is “inactive”.

**Q.** With CCCN(CCC)[C@@H]1CCc2ccc3[nH]c(C#N)cc3c2C1 as the compound, how does the Potency read?
**A.** The Potency was “inactive”.

**Q.** With Cc1ccc2c(c1)[C@H]1CN(C)CC[C@H]1N2C(=O)CSc1nnnn1-c1ccc(Cl)cc1 as the compound, how does the Potency read?
**A.** The Potency was “inactive”.

**Q.** With C[C@]12CC[C@H](O)C[C@@H]1CC[C@@H]1[C@@H]2CC[C@]2(C)C(=O)CC[C@@H]12 as the compound, how does the Potency read?
**A.** The Potency was “inactive”.

**Q.** For C#C[C@]1(O)CC[C@H]2[C@@H]3CC[C@H]4Cc5nc6nc7ccccc7n6cc5C[C@]4(C)[C@H]3CC[C@@]21C, which Potency is on record?
**A.** The Potency was “inactive”.

**Q.** With CN1C(=O)N(c2ccc(C#N)c(C(F)(F)F)c2)C(=O)[C@@]1(CO)c1ccccc1 as the compound, how does the Potency read?
**A.** Its Potency is “inactive”.

**Q.** With CCCCCn1cc(C(=O)Oc2cccc3cccnc23)c2ccccc21 as the compound, how does the Potency read?
**A.** Its Potency is “inactive”.

**Q.** Which Potency does the source give for C[C@]12CC[C@H](O)C[C@@]1(O)CC[C@@H]1[C@@H]2CC[C@]2(C)[C@@H](c3ccc(=O)oc3)CC[C@]12O here?
**A.** The Potency was “inactive”.

**Q.** With COC(=O)C12C(=O)C(C)(O)C(=O)C1(C)C(C)=CC1C34CCC(OC3=O)C(C)(C)C4CCC12C (stereo unspecified) as the compound, how does the Potency read?
**A.** Its Potency is “inactive”.

**Q.** Which Potency does the source give for CC1=CC2OC3CC(O)[C@](C)([C@@]2(C)C(O)C1=O)[C@]31CO1 (stereo partly specified) here?
**A.** The Potency was “inactive”.

**Q.** Which Potency does the source give for CN1Cc2c(ccc3c2OCO3)[C@@H]2[C@H]1c1cc3c(cc1C[C@@H]2O)OCO3 here?
**A.** The Potency was “inactive”.
